Screens as filed in PubChem BioAssay.
TDP1 cell CPT: DT40-hTDP1 cell growth loss with CPT; chicken DT40 Tdp1-/-;hTDP1 cells + 20 nM CPT, ATP luminescence, 48 h; Potency, µM (top dose mostly 46.2 µM), without a hit: at the top dose activity change, negative = growth inhibition, usual class: inhibitors; 420,000 compounds, 12% hits; AID 686979; further: potency means the concentration at half of the fitted maximal effect; on the % scale 0 is the no-effect control and ±100 the full control effect; nearly all actives have a fitted effect of over 55% in size
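Chicken DT40 Tdp1-/- cells complemented with human TDP1, 400 cells/well, exposed to compounds plus 20 nM camptothecin for at least 48 h at 37 C; viability read as ATP content by CellTiter-Glo luminescence.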
HepG2 tox: counter-screen for TGF-b inhibitors: cytotoxicity in HepG2 cells; HepG2 CAGA-GFP viability, ATP luminescence, 18 h; Potency, µM (highest dose often 46.1 µM), for the others: top-dose activity change, negative = cytotoxicity, most hits filed as cytotoxic; 410,000 compounds, 0.76% hits; further: potency means the concentration at half of the fitted maximal effect
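CellTiter-Glo luminescence gave cytotoxicity after 18 hours at 37 degrees C. The cells were HepG2 CAGA-GFP in 1% FBS DMEM, stimulated with 500 pg/mL TGF-beta after compound addition. %Activity was normalised to no-cell wells (complete cell-killing) and DMSO (no toxicity), and curves were fitted and classified.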
IL-1B inflam inh: blocks inflammasome-driven IL-1 beta release; THP-1 LPS/ATP IL-1B secretion, AlphaLISA, 16 h; hits give low values; activity change, % at 57.5 µM; 360,000 compounds, 4.7% hits; in the data active means activity change below about -50%; inconclusive means mostly about -30% to -49%; further: on the % scale 0 is the no-effect control and ±100 the full control effect
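THP-1 cells pretreated 1 hr with compounds (up to 57.5 uM final), then stimulated with LPS (250 ng/mL final) plus ATP (1.25 mM final); secreted IL-1B measured by AlphaLISA after 16 hr, decreased signal indicating inhibition.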
TDP1 inh: TDP1 (human) enzyme inhibition; Q9NUW8; recombinant TDP1, AlphaScreen DNA substrate cleavage; Potency, µM (top dose mostly 130 µM), for inactives: at the highest dose activity change, negative = inhibition, hits mostly inhibitors; 350,000 compounds, 0.28% hits; further: potency means the concentration at half of the fitted maximal effect; on the % scale 0 is the no-effect control and ±100 the full control effect; nearly all actives have a fitted effect of over 40% in size
Target sequence (Q9NUW8 whole entry, looked up): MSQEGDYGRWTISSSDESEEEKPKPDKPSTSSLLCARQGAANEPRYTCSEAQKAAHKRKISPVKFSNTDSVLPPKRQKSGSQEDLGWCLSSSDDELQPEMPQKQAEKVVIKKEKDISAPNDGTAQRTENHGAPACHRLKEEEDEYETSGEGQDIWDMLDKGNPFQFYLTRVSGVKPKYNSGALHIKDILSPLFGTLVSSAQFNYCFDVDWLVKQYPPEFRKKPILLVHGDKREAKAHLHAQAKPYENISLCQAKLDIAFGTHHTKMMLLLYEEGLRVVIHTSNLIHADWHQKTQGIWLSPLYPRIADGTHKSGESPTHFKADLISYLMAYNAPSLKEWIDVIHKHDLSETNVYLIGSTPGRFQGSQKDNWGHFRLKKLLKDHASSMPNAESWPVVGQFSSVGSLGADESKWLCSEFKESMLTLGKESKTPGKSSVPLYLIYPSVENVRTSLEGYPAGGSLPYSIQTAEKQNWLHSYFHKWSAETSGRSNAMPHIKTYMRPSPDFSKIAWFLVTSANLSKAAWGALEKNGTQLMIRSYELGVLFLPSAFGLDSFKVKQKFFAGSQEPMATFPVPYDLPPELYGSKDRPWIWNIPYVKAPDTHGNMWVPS
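AlphaScreen read-out: signal falls as enzyme removes the 3' tyrosine-FITC from a 5'-biotinylated DNA oligo (15 nM, 5 min, RT). Enzyme was E. coli-made recombinant Tdp1 at 1 nM, exposed to compound for 15 min beforehand; beads 10 ug/ml, 10 min.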
TGFb inhibitor: inhibitors of TGF-b signaling. 410,000 compounds, 1.2% hits. HepG2 CAGA-GFP TGF-b/SMAD3 reporter, GFP fluorescence, 18 h; TGF-beta stimulated, 500 pg/mL final. AID 588855. Potency, µM (doses to about 46.1 µM), for inactives: top-dose activity, negative = inhibition, actives largely listed as inhibitors; further: potency means the concentration at half of the fitted maximal effect; on the % scale 0 is the no-effect control and ±100 the full control effect; nearly all actives have a fitted effect of over 65% in size
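Cell-based qHTS in HEPG2 carrying a CAGA-GFP Smad reporter; compounds added before 500 pg/mL final TGF-beta, 18 h incubation at 37 degrees C, GFP fluorescence quantified per cell by imaging cytometry.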
DT40 TDP1 no CPT: qHTS for Inhibitors of human tyrosyl-DNA phosphodiesterase 1 (TDP1): qHTS in cells in absence of CPT; Potency, µM (highest dose often 46.2 µM), without a hit: at the highest dose activity change, negative = growth inhibition, most hits filed as inhibitors; 420,000 compounds, 15% hits; DT40 Tdp1-/- hTDP1 cells, no CPT, ATP luminescence, 48 h; AID 686978, 2013; further: potency means the concentration at half of the fitted maximal effect; on the % scale 0 is the no-effect control and ±100 the full control effect; nearly all actives have a fitted effect of over 55% in size
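No-CPT arm: Tdp1-/-;hTDP1 DT40 cells (400/well) plus compounds, incubated ≥48 hr at 37 °C. Readout CellTiter-Glo luminescence.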
The depositor's hits bear a star; ? = inconclusive; . = not tested or not shown; [ ] = another dose, or the depositor's remark. An excerpt weighted towards active compounds, which were near 18% of everything screened. Unless noted, the call rests on the fitted dose curve; in most records, active means well fitted curve in the direction sought with a large enough effect; inconclusive means small, poorly fitted or top-dose-only effect, or another doubt; inactive means no such curve, though single readings can be large; an effect the other way counts as inactive or inconclusive.

SMILES	TDP1 cell CPT	HepG2 tox	IL-1B inflam inh	TDP1 inh	TGFb inhibitor	DT40 TDP1 no CPT
Cc1ccc(CNC(=O)CSc2ccc(-c3sc(-c4ccccc4)nc3C)nn2)cc1	-26%	-10%	.	0%	28%	-24%
Cc1ccc(C)c(N2CCN(c3c(CN4CCCC4)c(=O)oc4ccccc34)CC2)c1	21µM*	0%	.	-2%	24%	26µM*
COc1cc(Nc2ccccn2)cc(C(=O)Nc2cccc(C(F)(F)F)c2)c1	16µM*	-54%	-5	2%	?	?
COc1ccc(S(=O)(=O)N(C)C[C@H]2Oc3ccc(NC(=O)NC4CCCCC4)cc3C(=O)N([C@H](C)CO)C[C@@H]2C)cc1	?	-22%	?	2%	-11%	?
O=C(CNC(=O)c1ccccc1Br)N/N=C/c1cc(Br)ccc1O	8.2µM*	-8%	264	5%	-17%	5.8µM*
COc1cc(NC(=O)c2cc(-c3ccccc3Cl)on2)cc(OC)c1OC	2.9µM*	2%	-81*	.	-10%	2.9µM*
COC(=O)C1=NN(C(=O)c2ccc(Cl)cc2)C(O)(c2ccccc2)C1 (stereo not drawn)	-32%	-20%	5	6%	?	-8%
N/C(=N\OC(=O)c1ccccc1)c1ccn[nH]1	-19%	-18%	0	3%	-3%	13%
O=C(O)C1CC=CCC1C(=O)Nc1ccccc1 (stereo not drawn)	12%	-4%	17	22µM*	2%	-11%
CCCn1c2ccccc2c2cnn(CC(=O)NCCCN(CC)c3ccccc3)c(=O)c21	?	-35%	.	10%	?	?
COc1cc2c(NC3CCN(C)CC3)nc(N3CCCN(C)CC3)nc2cc1OCCCCN(C)C	-25%	-12%	.	.	?	?
O=C1/C(=C/c2ccc(O)cc2)COc2ccccc21	0%	-29%	-104*	22%	?	-17%
O=C(C1CCC(=O)N(C2CCCC2)C1)N1CCN(Cc2cccc(Cl)c2)CC1 (stereo not drawn)	-27%	-23%	9	4%	-2%	-26%
CCn1c(=O)cc(OCC(=O)N2CCN(c3cccc(C(F)(F)F)c3)CC2)c2ccccc21	16µM*	-39%	6	10%	0%	23µM*
CCOC(=O)Cc1csc(NC(=O)c2ccc(N3CCOCC3)cc2[N+](=O)[O-])n1	23µM*	-4%	-22	6%	1%	?
O=C(c1ccc(F)cc1)N1c2nc(-c3ccco3)nn2C2(CCCCC2)[C@@H]2CCCC[C@@H]21	?	-24%	.	1%	-10%	23µM*
CCCc1cc(=O)[nH]c(N/N=C/C=C\c2ccccc2)n1	1%	4%	-17	3%	10%	?
Cc1ccccc1OCC(=O)Nc1ccccc1N1CCOCC1	-18%	-4%	9	0%	3%	10µM*
Cc1cc(C)n(CC(=O)Nc2ccc3c(c2)OCO3)c(=O)c1C#N	8%	12%	10	3%	-13%	12%
CCOC(=O)N1CCN(CC(=O)Nc2ccccc2C(=O)Nc2ccccc2)CC1	?	-17%	-4	0%	7%	?
Cc1cc(Cl)ccc1OCCCC(=O)NCCN1C(=O)S/C(=C\c2cccnc2)C1=O	?	0%	-54*	-2%	-5%	16µM*
COCCN(CC(=O)NCC1CCCO1)C(=O)CCC(=O)Nc1ccccn1 (stereo not drawn)	13µM*	1%	-9	4%	-4%	23µM*
CCC(C)Nc1nc(C)nc2c1oc1ccccc12 (stereo not drawn)	18µM*	-35%	25	0%	?	16µM*
CCN(CC)S(=O)(=O)c1ccc(N2CCCCC2)c(NC(=O)/C(C#N)=C/c2ccc(OC)cc2)c1	?	-4%	-9	5%	-7%	16µM*
O=C(O)[C@@H]1CN[C@@H](C(=O)O)C1	9%	.	.	2%	.	-16%
SMILES	TDP1 cell CPT	HepG2 tox	IL-1B inflam inh	TDP1 inh	TGFb inhibitor	DT40 TDP1 no CPT
O=C(CCC(=O)NNC(=O)COc1ccccc1)NCc1ccccc1	-1%	13µM*	-10	3%	?	0%
c1ccc(-c2nc3c4ccccc4ccn3c2Cc2ccsc2)cc1	23µM*	-50%	14	.	?	16µM*
CCOc1ccc(/C=N/NC(=O)c2cc(-c3cccn3C)n[nH]2)cc1	-19%	-8%	-59*	6%	7%	?
Cc1ccc(CCNC(=O)CN2C(=O)COc3ccc(S(=O)(=O)N4CCOCC4)cc32)cc1	-28%	1%	4	2%	6%	19%
CC(C)[C@H](NC(=O)c1ccccc1)C(=O)OCC(=O)/C=C1/N(C)c2ccccc2C1(C)C	10µM*	-46%	17	3%	-23%	8.2µM*
Cc1onc(-c2ccccc2)c1C(=O)Nc1sccc1C#N	-5%	-14%	-65*	4%	-22%	-16%
CN(C)c1ccc(/C=C2/C(=O)Nc3ccccc32)cc1	?	.	.	27%[56.1 µM]	.	?
Cc1ccc(C(C)C)c(OCC(=O)Nc2ccc3c(c2)nc(CCNC(=O)c2ccco2)n3C)c1	?	-5%	.	1%	0%	10µM*
CC(=O)c1ccc(N2CCN(C(=S)Nc3ccc(Cl)c(Cl)c3)CC2)cc1	?	-23%	2	0%	-25%	-27%
COc1cc2c(cc1OC)CN(CC(=O)Nc1ccc(Cl)c(S(=O)(=O)N(C)C)c1)CC2	.	.	.	-5%	.	.
CC(C)c1ccc(N2C(=O)CSC23C(=O)N(Cc2cccc(F)c2)c2ccccc23)cc1 (stereo not drawn)	.	2%	.	3%	2%	.
CCOc1ccc(-c2nnc(SCC(=O)NC3CCCCC3)nc2-c2ccc(OCC)c(OC)c2)cc1OC	-6%	5%	.	5%	11%	-27%
Cc1ccc(NC(=O)C2CC(=O)N(c3ccccc3Cl)C2)cc1S(=O)(=O)N1CCOCC1 (stereo not drawn)	?	-15%	49	.	-2%	?
COc1ccc([C@H]2C[C@H](n3cc(COC(=O)c4ccccc4)nn3)[C@@H](O)CN2CC2CCCCC2)cc1	-25%	-2%	14	.	8%	?
